# About 79,000 compounds went through this panel and 15% of them were active in at least one assay; those are over-represented in the sample as a whole. Activity calls are given as the source filed them. Rule as the data show it: active = growth inhibition above about 70%; inactive = the rest. *1 amine or outer side, *2 acyl side, *3 side chain or, on linkers, in order; H or OH if unused. Where a SMILES comes first, the peptide text is derived from it. The star is where a group is joined. Trt = c1ccc(C(c2ccccc2)(c2ccccc2)*)cc1; γGlu = O=C(O)[CH](CCC(=O)[*:2])N[*:1]; Cbz = O=C(OCc1ccccc1)*; Bz = O=C(c1ccccc1)*; NHOH = ON*
# Assay: NCI Yeast Anticancer Drug Screen. Data for the rad50 strain (AID 155);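 also: 0% = growth of vehicle-only cultures of the same strain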
# Conditions: S. cerevisiae rad50 strain growth inhibition; at 50.0 µM; stronger effect = higher value
# Procedure, shortened: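 Yeast carrying a defined DNA repair defect were exposed to test compounds, and growth was compared with vehicle-treated controls to give percent inhibition.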
row,SMILES,growth inhibition
1,O=C1OC(c2cccc(Cl)c2)=N/C1=C\c1ccc(Cl)cc1,20.4% (inactive)
2,CC(=O)N1CCC(=O)/C(=C/c2ccccc2)C1,4.95% (inactive)
3,Cc1cccc(NN)c1,59.6% (inactive)
4,CCCCCCCC/C=C/CCCCCC1CCCC(C)N1 (stereo not drawn),26.9% (inactive)
5,Nc1ncnc2c1cnn2Cc1ccccc1,4.9% (inactive)
6,C/C(=N/NS(=O)(=O)c1ccc(N)cc1)c1ccccc1,9.9% (inactive)
7,COc1cc([N+](=O)[O-])ccc1NC(=O)Nc1ccc(Cl)cc1[N+](=O)[O-],-4.8% (inactive)
8,CCOC(=O)Oc1ccc(C(=O)Oc2cc(Cl)c(Cl)cc2Cl)cc1OC,3.9% (inactive)
9,Cc1ccccc1C(=O)NNC(=O)c1cccc2ccccc12,27.6% (inactive)
10,Cc1cc(S(=O)(=O)Nc2nc3ccccc3[nH]2)c(S)cc1Cl,19.9% (inactive)
11,O=C1NCC/C1=C\c1ccc(Cl)c(Cl)c1,9.4% (inactive)
12,CCCCc1ccc(Nc2nc(SC)c3[nH]cnc3n2)cc1,0.85% (inactive)
13,CC(=O)Nc1cc2c(s1)CCC1CC(=O)NN=C21 (stereo not drawn),-12.4% (inactive)
14,CC(=O)c1ccc2c(ccc3ccccc32)c1O,-16.5% (inactive)
15,CC(C)c1nnc(NC(=O)CSC(=S)N2CCOCC2)s1,-23.9% (inactive)
16,COC(=O)C(CSC(=O)c1ccccc1)NC(=O)CNC(=O)CNC(=O)C(CCCCNC(=O)OCc1ccccc1)NC(=O)CNC(=O)C(CSC(c1ccccc1)(c1ccccc1)c1ccccc1)NC(=O)OCc1ccccc1 (stereo not drawn) (Cbz-C(Trt)GK(Cbz)GGC(Bz)-OMe; configuration not given here),-4.85% (inactive)
17,CC1=CC2=C(OCO1)C(=O)c1ccccc1C2=O,7.25% (inactive)
18,C=C1CCC2(C)CCC3(C)C(CCC4C5(C)CCC(OC(C)=O)C(C)(C)C5CCC43C)C2C1C (stereo not drawn),-4.05% (inactive)
19,CNCc1ccccc1,-1.25% (inactive)
20,NC(=S)N/N=C(\Cc1nc2ccc(Cl)cc2[nH]c1=O)C(=O)Nc1ccc(Cl)cc1,-17.9% (inactive)
21,O=C(OCC(OC(=O)c1ccccc1)C(OC(=O)c1ccccc1)C(OC(=O)c1ccccc1)C(COC(=O)c1ccccc1)OC(=O)c1ccccc1)c1ccccc1 (stereo not drawn),22.1% (inactive)
22,COC(=O)C1CC(c2ccc(Cl)cc2)=NO1 (stereo not drawn),36.4% (inactive)
23,CCN(CC)C1=CC(=O)C(N(CC)CC)=CC1=O,1.25% (inactive)

# Assay: NCI Yeast Anticancer Drug Screen. Data for the mec2-1 strain (AID 157)
# Conditions: S. cerevisiae mec2-1 strain, at 50.0 µM, stronger effect = higher value
# Procedure, shortened: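 Using mec2-1 yeast: add compound, measure growth, express inhibition versus vehicle-treated cultures.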
row,SMILES,growth inhibition
1,NCCSCCN,-2.45% (inactive)
2,NC(CCC(=O)NC(CCC(=O)NO)C(=O)NCC(=O)O)C(=O)O (stereo not drawn) (γGlu-Glu(NHOH)-Gly-OH; configuration not given here),-3.2% (inactive)
3,O=c1ccn2n1Cc1ccccc1C2,-20.8% (inactive)
4,Cn1c(C=O)cc2c(Cl)nccc21,-17.4% (inactive)
5,CC(=O)Nc1ccc[n+](CC(=O)c2ccc(F)cc2)c1,0.85% (inactive)
6,CCOC(=O)C1C=CC(C)N(C(=O)OCC)N1C(=O)OCC (stereo not drawn),2.45% (inactive)
7,Nc1nc(-c2ccco2)cc(-c2ccc(CO)o2)n1,3.5% (inactive)
8,O=C1NC(Cc2cccc(I)c2)C(=O)N1c1ccccc1 (stereo not drawn),3.1% (inactive)
9,CCOC(=O)C(=O)C1C(=O)Nc2ccccc21 (stereo not drawn),-4.9% (inactive)
10,CN(C)C1Cc2ccccc2C1OC(=O)c1ccccc1 (stereo not drawn),20.2% (inactive)
11,O=S(=O)(c1ccc(Br)cc1)S(=O)(=O)c1ccc(Br)cc1,0.7% (inactive)
12,CCc1cc2c(cc1C(=O)/C=C\c1cccc3ccccc13)C(C)(C)CCC2(C)C,-5.35% (inactive)
13,CC(=O)/C=C1/NC(C(=O)c2ccccc2)=CNC1c1ccccc1 (stereo not drawn),3.75% (inactive)
14,CCOC(=O)CCC(NC(=O)c1ccc(NC)c([N+](=O)[O-])c1)C(=O)OCC (stereo not drawn),-1.9% (inactive)
15,Cc1ccc(S(=O)(=O)OCCOCCOc2ccc(C(C)(C)CC(C)(C)C)cc2)cc1,1.05% (inactive)
16,ONC1=Nc2ccccc2C(=S)N2CSCC12 (stereo not drawn),-13.4% (inactive)
17,CCCCN(C(C)=O)c1ccccc1,9.45% (inactive)
18,O=C1OC(c2cccc(Cl)c2)=N/C1=C\c1ccc(Cl)cc1,16.6% (inactive)
19,CC(=O)N1CCC(=O)/C(=C/c2ccccc2)C1,0% (inactive)
20,Cc1cccc(NN)c1,32.1% (inactive)

row,SMILES,growth inhibition
1,CCCCCCCC/C=C/CCCCCC1CCCC(C)N1 (stereo not drawn),-20.6% (inactive)
2,Nc1ncnc2c1cnn2Cc1ccccc1,-7.3% (inactive)
3,C/C(=N/NS(=O)(=O)c1ccc(N)cc1)c1ccccc1,-14.8% (inactive)
4,COc1cc([N+](=O)[O-])ccc1NC(=O)Nc1ccc(Cl)cc1[N+](=O)[O-],28.1% (inactive)
5,CCOC(=O)Oc1ccc(C(=O)Oc2cc(Cl)c(Cl)cc2Cl)cc1OC,4.7% (inactive)
6,Cc1ccccc1C(=O)NNC(=O)c1cccc2ccccc12,-24.9% (inactive)
7,Cc1cc(S(=O)(=O)Nc2nc3ccccc3[nH]2)c(S)cc1Cl,13.2% (inactive)
8,O=C1NCC/C1=C\c1ccc(Cl)c(Cl)c1,-12.4% (inactive)
9,CCCCc1ccc(Nc2nc(SC)c3[nH]cnc3n2)cc1,-17.6% (inactive)
10,CC(=O)Nc1cc2c(s1)CCC1CC(=O)NN=C21 (stereo not drawn),-25.6% (inactive)
11,CC(=O)c1ccc2c(ccc3ccccc32)c1O,-11.6% (inactive)
12,CC(C)c1nnc(NC(=O)CSC(=S)N2CCOCC2)s1,-18.1% (inactive)
13,COC(=O)C(CSC(=O)c1ccccc1)NC(=O)CNC(=O)CNC(=O)C(CCCCNC(=O)OCc1ccccc1)NC(=O)CNC(=O)C(CSC(c1ccccc1)(c1ccccc1)c1ccccc1)NC(=O)OCc1ccccc1 (stereo not drawn) (Cbz-C(Trt)GK(Cbz)GGC(Bz)-OMe; configuration not given here),22.9% (inactive)
14,CC1=CC2=C(OCO1)C(=O)c1ccccc1C2=O,14.6% (inactive)
15,C=C1CCC2(C)CCC3(C)C(CCC4C5(C)CCC(OC(C)=O)C(C)(C)C5CCC43C)C2C1C (stereo not drawn),-5.9% (inactive)
16,CNCc1ccccc1,-2.8% (inactive)
17,NC(=S)N/N=C(\Cc1nc2ccc(Cl)cc2[nH]c1=O)C(=O)Nc1ccc(Cl)cc1,2.35% (inactive)
18,O=C(OCC(OC(=O)c1ccccc1)C(OC(=O)c1ccccc1)C(OC(=O)c1ccccc1)C(COC(=O)c1ccccc1)OC(=O)c1ccccc1)c1ccccc1 (stereo not drawn),10% (inactive)
19,COC(=O)C1CC(c2ccc(Cl)cc2)=NO1 (stereo not drawn),8.25% (inactive)
20,CCN(CC)C1=CC(=O)C(N(CC)CC)=CC1=O,0.15% (inactive)

# Reference: PubChem BioAssay (NCI)
